High-throughput results: PubChem BioAssay, National Center for Advancing Translational Sciences (NCATS)
HCMV antiviral = qHTS Assay for inhibitors of the human cytomegalovirus (HCMV); HFF cells, HCMV-luciferase reporter, 72 h; hits give low values; activity change, negative = inhibition, % at 57.5 µM; 410,000 tested, 4.5% active; in the data active means activity change below about -60%; inconclusive means no clear call, values can overlap the other calls; inactive means above about -39%
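Luciferase read-out from HCMV-luciferase-infected HFFs (MOI 1 PFU/cell) 72 h post infection at 37C; compounds added after 16 h cell attachment; activity normalized between buffer-only basal and Salinomycin (10uM) inhibitor controls.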
HCV inh = qHTS Assay for Inhibitors of Hepatitis C Virus (HCV); Huh7.5.1 HCVcc-Cre infection, luciferase reporter, 44 h; Potency, µM (titrated, usually from 41.8 µM), usual class: inhibitors; 340,000 tested, 3.4% active; AID 651820, 2012
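Luciferase read-out (15 sec integration) after a 15 min room-temperature substrate step quantifies HCVcc-Cre infection. Cells, 1,000 per well, had compound added 4 h post-plating, then virus at ~0.5 moi, and were cultured 44 h.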
Pf growth 96h = Primary qHTS for delayed death inhibitors of the malarial parasite plastid, 96 hour incubation | P. falciparum luciferase reporter growth, 96 h | Potency, µM (doses to about 28.7 µM), most hits filed as inhibitors | 320,000 tested, 6.9% active | AID 504834, 2011
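Compounds incubated with erythrocytes infected by luciferase-expressing P. falciparum (2% hematocrit, 0.05% parasitemia final) for 96 hours, 37 C in 5% CO2. Growth inhibition scored as decreased luciferase luminescence.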
SARS PLpro yeast = qHTS of Yeast-based Assay for SARS-CoV PLP. Potency, µM (top dose mostly 32.9 µM), most hits filed as activators. AID 485353, 2010. S. cerevisiae expressing SARS-CoV PLpro, growth rescue. 330,000 tested, 0.19% active; calls by dose curve; further: nearly all actives have a fitted effect of over 55% in size
Pf growth 48h = Primary qHTS for delayed death inhibitors of the malarial parasite plastid, 48 hour incubation | P. falciparum luciferase growth in erythrocytes, 48 h | Potency, µM (top dose mostly 28.7 µM), most hits filed as inhibitors | 310,000 tested, 5.9% active | AID 504832, 2011
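Firefly luciferase activity from engineered P. falciparum reports growth; inhibitors lower the luminescent signal. Cultures contained 2% hematocrit erythrocytes at 0.1% final parasitemia.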
Sm TGR inh = qHTS Assay for the Inhibitors of Schistosoma Mansoni Peroxiredoxins; purified TGR, DTNB reduction, TNB absorbance 405 nm; Potency, µM (top dose mostly 114 µM), most hits filed as inhibitors; 360,000 tested, 3% active; AID 485364, 2010; further: nearly all actives have a fitted effect of over 60% in size
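Kinetic colorimetric format: TGR-catalysed, NADPH-driven DTNB reduction monitored via TNB absorbance. Enzyme dispensed at 20 nM; compound exposure 15 min at room temperature before reaction start.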
Each line names hits and unclear results; the compound was inactive in the other large screens. A selection: hits, their analogues and other compounds. The true share with any hit is near 15%. Unless noted, the call rests on the fitted dose curve; in most records, active means well fitted curve in the direction sought with a large enough effect; inconclusive means small, poorly fitted or top-dose-only effect, or another doubt; inactive means no such curve, though single readings can be large; an effect the other way counts as inactive or inconclusive.

Cc1ccc(S(=O)(=O)Nc2ccc(NC(=O)Nc3cccc(C(F)(F)F)c3)cc2)cc1	HCMV antiviral -62, HCV inh inconclusive, Pf growth 96h inconclusive, Pf growth 48h 13µM
CN(c1ccccc1)c1ccc(/C=C(\CCC(=O)O)c2nc3ccccc3s2)cc1[N+](=O)[O-]	none
C[C@H](NC(=O)OC(C)(C)C)c1nnc(SCc2ccc(Cl)cc2Cl)o1	none (no result: HCV inh, Pf growth 96h, SARS PLpro yeast, Pf growth 48h)
CCCCCOC(=O)CSc1ncnc2sc3c(c12)CCC(C)C3 (centres undefined)	none (no result: HCV inh, Pf growth 96h, SARS PLpro yeast, Pf growth 48h)
COc1ccc(N2C(=O)CC(Sc3n[nH]c(-c4ccccc4)n3)C2=O)cc1 (centres undefined)	Pf growth 96h inconclusive, Sm TGR inh 0.32µM
COc1ccc(C(CC(=O)N2CCN(c3ccccc3)CC2)c2c(OC)cc(OC)c3ccc(=O)oc23)cc1 (centres undefined)	Pf growth 96h 8.3µM, Pf growth 48h 7.4µM
CCS(=O)(=O)c1nc(S(=O)(=O)c2ccc(Cl)cc2)c(N2CCN(CCO)CC2)s1	HCMV antiviral -66.0
O=C(Nc1nc(-c2ccc([N+](=O)[O-])cc2)cs1)C1=COCCO1	none (no result: HCV inh, Pf growth 96h, SARS PLpro yeast, Pf growth 48h, Sm TGR inh)
Cc1onc(C(=O)NCCc2ccccc2)c1[N+](=O)[O-]	Sm TGR inh inconclusive
COC(=O)c1ccc(N)cc1O	Pf growth 96h 10µM (no result: Pf growth 48h)
O=C(Nc1cc(S(=O)(=O)Nc2ccc(Cl)cc2)ccc1N1CCCCC1)c1ccc(F)cc1Cl	HCV inh inconclusive, Pf growth 96h 6.57µM, Pf growth 48h inconclusive
Cc1ccc2cc(C(c3nnnn3C3CCCC3)N3CCN(c4ccc(F)cc4)CC3)c(=O)[nH]c2c1 (centres undefined)	Pf growth 48h 5.9µM, Sm TGR inh inconclusive
N/C(=N\OC(=O)C(c1ccccc1)c1ccccc1)c1ccccn1	Pf growth 48h 13µM
CCOc1ccc(CCNC(=O)COC(=O)c2c(C)nn(-c3ccccc3)c2C)cc1OCC	HCMV antiviral -99, HCV inh inconclusive, Pf growth 96h inconclusive, Pf growth 48h inconclusive
COc1ccc(-c2cc(C(=O)Oc3ccc([N+](=O)[O-])cc3)c3ccccc3n2)cc1	Pf growth 96h 13µM
CCC(C)(C)NC(=O)C(c1ccc(OC)cc1)N(C(=O)CCC(=O)Nc1cc(C)on1)c1cc(OC)ccc1OC (centres undefined)	Pf growth 48h inconclusive
CCc1ccc(NC(=O)Cn2cc(S(=O)(=O)N3CCCC3)c(S(=O)(=O)N3CCCC3)c2)cc1	none (no result: HCV inh, Pf growth 96h, SARS PLpro yeast, Pf growth 48h)
CCOCCCNC(=S)N1C2CCC1CC(NC(=O)Nc1ccc(C(=O)OCC)cc1)C2 (centres undefined)	HCV inh inconclusive, Pf growth 96h inconclusive, Pf growth 48h inconclusive
CCOC(=O)N1CCN(C(=O)CCCn2c(=S)[nH]c3ccsc3c2=O)CC1	HCV inh inconclusive, Pf growth 96h inconclusive
CCN(Cc1ccccc1)C(=O)CN1C(=O)COc2ccc(S(=O)(=O)N3CCOCC3)cc21	none (no result: HCV inh, Pf growth 96h, SARS PLpro yeast, Pf growth 48h)
COc1ccc(-c2nc(CS(=O)(=O)CC(=O)Nc3ccc(Cl)cc3)c(C)o2)cc1	HCV inh 10µM, Sm TGR inh 35µM
COc1ccc(/C=C2\SC(=S)N(CCCC(=O)Nc3ccc(C(=O)O)cc3)C2=O)cc1OC	Pf growth 96h inconclusive, Pf growth 48h 12µM
COc1ccc(CNCc2ccncc2)cc1OC	Pf growth 96h 10µM, Pf growth 48h inconclusive
C=C1N(S(=O)(=O)C(F)(F)F)CCC12CN(Cc1ccccc1)c1ccccc12 (centres undefined)	none (no result: HCV inh, Pf growth 96h, SARS PLpro yeast, Pf growth 48h, Sm TGR inh)
O=C(Nc1ccc(Cl)cc1)Nc1ccc2c(c1)N1CCN=C1S2	HCMV antiviral inconclusive, HCV inh 10µM, Pf growth 96h 2.1µM, Pf growth 48h 0.74µM
CCn1c(SCc2ccc(C(=O)Nc3nccs3)cc2)nnc1-c1ccc(N)cc1	HCV inh inconclusive, Pf growth 48h 10µM (no result: Pf growth 96h)
CCOC(=O)[C@]12CCCC=C1N(Cc1ccc(Cl)cc1Cl)C(=O)[C@H](CC(=O)N1CCN(C(=O)c3ccco3)CC1)C2	none (no result: HCV inh, Pf growth 96h, SARS PLpro yeast, Pf growth 48h, Sm TGR inh)
COc1ccc(N2CCN(C(=O)C3CCCN(S(=O)(=O)c4ccc5c(c4)oc(=O)n5C)C3)CC2)cc1 (centres undefined)	Pf growth 96h inconclusive, Pf growth 48h 11.7µM
COc1cccc(S(=O)(=O)Nc2ccc(C(O)(C(F)(F)F)C(F)(F)F)cc2)c1	none (no result: HCV inh, Pf growth 96h, SARS PLpro yeast, Pf growth 48h, Sm TGR inh)
CNc1ncnc(Sc2ccc(Cl)cc2)c1[N+](=O)[O-]	HCV inh inconclusive, Pf growth 48h 9.3µM, Sm TGR inh 0.56µM
COc1cc(OC)cc(C(=O)NNC(=O)C2CCCC2)c1	none
CCn1c(SCC(=O)Nc2ccc(N3CCOCC3)cc2)nnc1-c1ccco1	Pf growth 96h 10µM, Sm TGR inh inconclusive
Cc1nonc1NCn1nnc2ccccc21	Sm TGR inh 35µM
Cc1ccc(S(=O)(=O)N2CCC(C(=O)NCc3ccccc3CN3CCCC3)CC2)cc1	none (no result: Pf growth 96h, Pf growth 48h, Sm TGR inh)
COc1ccc(-c2nn(Cc3ccccc3)cc2C(=O)N2CCN(c3ccccn3)CC2)cc1OC	Pf growth 96h inconclusive, Pf growth 48h inconclusive
CCN(CC)c1ccc(C(NC(=O)C(C)C)c2ccc3cccnc3c2O)cc1 (centres undefined)	HCMV antiviral -99 (no result: HCV inh, Pf growth 96h, SARS PLpro yeast, Pf growth 48h, Sm TGR inh)
O=C(O)CCc1ccc(-c2ccc(F)cc2)n1CC(=O)O	Sm TGR inh inconclusive
CCOc1ccc(C2C(C(=O)Nc3ccccc3)=C(C)N=c3s/c(=C/c4cccc(OCC(=O)O)c4)c(=O)n32)cc1 (centres undefined)	Pf growth 96h inconclusive, Pf growth 48h 0.47µM
COc1ccc(OCC2CN(Cc3ccccc3)S(=O)(=O)CCO2)cc1 (centres undefined)	none (no result: HCV inh, Pf growth 96h, SARS PLpro yeast, Pf growth 48h, Sm TGR inh)
COc1ccc(CCNC(=O)CSc2nn3c(=O)c(C)nnc3s2)cc1OC	Pf growth 96h 0.21µM, Pf growth 48h 5.2µM (no result: HCMV antiviral)
COc1ccc(-c2cc(C(=O)N3CCCCCC3)c3ccccc3n2)cc1OC	none (no result: HCV inh, Pf growth 96h, SARS PLpro yeast, Pf growth 48h, Sm TGR inh)
Oc1ccc2c3c1O[C@H]1[C@@H](O)CC[C@@]4(O)C(C2)N(CC2CCC2)CCC314 (some centres undefined)	Pf growth 96h 3.4µM, Pf growth 48h inconclusive (no result: HCMV antiviral, HCV inh, SARS PLpro yeast, Sm TGR inh)
